# Records with an inconclusive call do not appear. Unmarked numbers belong to inactive results. The call rests on the fitted dose curve; in most records, active means well fitted cell-killing curve with a large enough effect in the repeat runs; inconclusive means weak or mixed curves; inactive means no such curve, though single readings can be large or run the other way.
# Test: qHTS assay to identify small molecule antagonists of the peroxisome proliferator-activated receptor delta (PPARd) signaling pathway - cell viability counter screen (AID 743213); further: nearly all actives have a fitted effect of over 50% in size
# Settings: PPARd-bla HEK293H viability, CellTiter-Glo luminescence, 17 h; series mostly up to 62 µM; viability change, negative = cytotoxic: at the top concentration
# Excerpt: U.S. Tox21 Program National Center for Advancing Translational Sciences [NCATS] NIH Chemical Genomics Center [NCGC] U.S. Environmental Protection Agency [EPA] National Institutes of Environmental Health Sciences [NIEHS] National Toxicology Program [NTP] U.S. Food and Drug Administration [FDA] Tox21 Assay Overview: The peroxisome proliferator-activated receptors (PPARs) are lipid-activated transcription factors of the nuclear receptor superfamily with three distinct subtypes namely PPAR alpha, PPAR delta (PPARd) and PPAR gamma. All these subtypes heterodimerizes with Retinoid X receptor (RXR) and have different physiological functions. […] To identify the compounds that inhibit PPAR-delta signaling, GeneBLAzer PPAR delta UAS-bla HEK293H cell line (Invitrogen, Carlsbad, CA, USA) containing a beta-lactamase reporter gene under the control of an Upstream Activator Sequence (UAS) was used to screen the Tox21 compound library. The cytotoxicity of the Tox21 compound library against the PPARd-bla cell line was tested in parallel by measuring the cell viability using CellTiter-Glo assay (Promega, Madison, WI) in the same wells.
# Tox21 Assay Protocol Summary: PPARd-bla cells were dispensed at 3000 cells/5uL/well in 1536-well black wall/clear bottom plates using a Multidrop Combi (Thermo Fisher Scientific, Waltham, MA) dispenser. After the assay plates were incubated at 37 C and 5% CO2 for 5 h, 23 nL of compounds dissolved in DMSO, positive controls or DMSO only was transferred to the assay plate by a Pintool station (Kalypsys, San Diego, CA), followed by addition of 1ul L165041 (300 nM, final concentration in the wells). The assay plates were incubated at 37 C for 17 h, and then 1 uL of LiveBLAzerTM B/G FRET substrate was added using a Bioraptr Flying Reagent Dispenser (FRD) workstation (Beckman Coulter, Indianapolis, IN, USA). The assay plates were incubated at room temperature for 2 h and fluorescence intensity was measured by an Envision plate reader (PerkinElmer, Shelton, CT). For cell viability readout that measures cytotoxicity, 3 ul/well of CellTiter-Glo reagent was added into the assay plates using a Bioraptr FRD. After 30 min incubation at room temperature, the luminescence intensity in the plates was measured using a ViewLux plate reader (PerkinElmer).
# On the % scale 0 is the no-effect control and ±100 the full control effect.
row,Structure (SMILES),"viability change, negative = cytotoxic"
1,O=C(/N=N/C(=O)OCc1ccccc1)OCc1ccccc1,9.54%
2,CC(C)(C)c1nnc(NS(=O)(=O)c2ccc(N)cc2)s1,13.7%
3,O=C(O)Cc1ccc(Cl)cc1Cl,6.46%
4,CCN1CCc2nc(N)oc2CC1,27.1%
5,C=Cc1ccccn1,2.75% [at 80.4 µM]
6,CCOC(=O)c1ccc(OC(=O)CCCCCN=C(N)N)cc1,-6.86%
7,Cc1ccc(C=O)cc1C,-1.84%
8,COc1ccc(Br)c(C)c1,-5.62% [at 80.4 µM]
9,CN=C(NC#N)Nc1ccc(C2=NNC(=O)CC2C)cc1 (stereo not given),13.8%
10,C[Si](C)=O,-0.681% [at 6.26 µM]
11,Cc1cc2cc3c(C)cc(=O)oc3c(C)c2o1,-0.353%
12,CC(CO)c1ccccc1 (stereo not given),4.94%
13,CC(COC(C)(C)C)OCCCO (stereo not given),10.2%
14,CC(=O)Nc1cccc(C)c1,19.7% [at 80.4 µM]
15,CC(C)=O,-10.8%
16,O=C(CCNNC(=O)c1ccncc1)NCc1ccccc1,18.9%
17,CC(C)N(c1ccccc1)C(C)C,1.23%
18,CN(C)CCOCCO,15%
19,CC(C)C(=O)OCCc1ccccc1,7.72%
20,FC(F)(F)c1ccccc1-n1ccnc1,7.9%

row,Structure (SMILES),"viability change, negative = cytotoxic"
1,CC1(C)S[C@@H]2[C@H](N=CN3CCCCCC3)C(=O)N2[C@H]1C(=O)O,-2.96%
2,CCN(CC)CC(=O)Nc1c(C)cccc1C,1.03%
3,BrCc1cccc(Oc2ccccc2)c1,29.4%
4,CCOC(=O)[C@H](CCc1ccccc1)N[C@@H](C)C(=O)N1C(=O)N(C)C[C@H]1C(=O)O,6.46%
5,Cc1cc(C(C)(C)C)c(O)c(C)c1CC1=NCCN1,-10.8%
6,CC[C@H](C)C(=O)O[C@H]1C[C@H](O)C=C2C=C[C@H](C)[C@H](CC[C@@H](O)C[C@@H](O)CC(=O)O)[C@H]21,1.2%
7,c1ccc2nccnc2c1,-0.203% [at 80.4 µM]
8,CCCCCCCC/C=C\CCCCCCCC(=O)OCCCC,5.64% [at 28.9 µM]
9,CC(=O)N[C@@H](CCC(=O)O)C(=O)O,0.787%
10,Cc1cc(NC(=O)C2=C(O)c3ccccc3S(=O)(=O)N2C)no1,3.4%
11,Brc1ccc(-c2ccccc2)cc1,3.41%
12,CCCCOCCOC(=O)COc1nc(Cl)c(Cl)cc1Cl,8.99%
13,CC(C)(C)c1n[nH]c(=S)n(N)c1=O,16.3%
14,CC(=O)NCCCCCC(=O)O,0.558%
15,CCCC(=O)C(C)=O,1.96%
16,CC(C)CC(=O)O,-5.72%
17,CC(C)(C)OC(=O)c1ccc(O)cc1,8.28%
18,O=C(NCC(O)CO)c1c(I)c(C(=O)NCC(O)CO)c(I)c(N(CCO)C(=O)CO)c1I (stereo not given),1.03%
19,Oc1cn2c(n1)Nc1ccc(Cl)c(Cl)c1C2,10.4% [at 28.9 µM]
20,ClCCCl,1.2%
